Assay results from PubChem BioAssay AID2806 (Sanford-Burnham Center for Chemical Genomics, 2010).
Out of some 330,000 compounds screened, about 660 (0.2%) were called active. The list comes from a sample in which actives are over-represented; it also holds similar structures and randomly drawn compounds. Values without a mark were called inactive.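 Rule for the calls: active = inhibition of at least 40% at 10 µM in the primary screen; inactive = the rest.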

These compounds were tested on intestinal alkaline phosphatase [Mus musculus] (assay: inhibitors of mouse IAP, primary screen, biochemical, luminescence, uHTS (AID 2806;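 note: plate controls were DMSO with enzyme for no effect and no enzyme wells for full effect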)). Conditions: purified mouse IAP, CDP-Star luminescence, 30 min; at 10 µM; stronger effect = higher value.
For O=c1c(F)cn(C2CCCO2)c(=O)n1Cc1ccccc1Cl (centres undefined), the inhibition was -1.3%. For CCOC(=O)/C(N=Nc1cc(C(=O)O)cc(C(=O)O)c1)=C(\O)CCl, the inhibition was -0.2%. With Cc1ccc(C)c(NC(=O)CSc2nc3c(oc4ccccc43)c(=O)n2-c2ccccc2)c1 the inhibition was 2.2%. In the case of CN(c1ccccc1)S(=O)(=O)c1ccc2[nH]c(=O)[nH]c2c1, the inhibition is reported as 6.6%. Compound S=C(NCc1ccco1)NCc1ccccc1Cl has an inhibition of -1%. O=C(CN1CCN(C(=O)C2CCCO2)CC1)Nc1c(Cl)cccc1Cl (centres undefined) showed an inhibition of 3.1%. Work on CNS(=O)(=O)c1ccc(C(=O)NCC(=O)NCCc2ccc3c(c2)OCCO3)cc1 yielded an inhibition of -6.6%. COc1ccc(OC)c(-n2c(-c3ccn[nH]3)n[nH]c2=S)c1 gave an inhibition of -6.5%. For CC(=O)N1c2ccc(S(=O)(=O)N3CCC(C(=O)NC4CCCC(C)C4C)CC3)cc2CC1C (centres undefined), the inhibition was -23.1%. With COc1ccccc1CCNC(=O)c1c(C)nn(CC(C)C)c1Cl the inhibition was 6.5%. CCc1ccc(Nc2ncc3c(n2)CC(c2ccco2)CC3=O)cc1 (centres undefined) was tested, and the inhibition was 41.4% (active). Compound COc1cccc(CCNC(=O)c2cccc(NC(=O)C3=C(C)OCCS3)c2)c1 has an inhibition of -9.8%. Work on C=CCN1CC(C)/C(=N\O)CC1C (centres undefined) yielded an inhibition of 0.1%. Work on NC(=O)NC(=O)CSc1nc2cc([N+](=O)[O-])ccc2n1-c1cccc(C(F)(F)F)c1 yielded an inhibition of 14.7%. For CC(=O)c1sc(N/N=C\c2ccc(C)cc2)nc1C, the inhibition was 10.3%. Work on Cc1cc(C)c(S(=O)(=O)NCCCN2CCOCC2)cc1Br yielded an inhibition of 6.6%. CCOC(=O)c1cc(-c2ccccc2C)n(Cc2cc(C)no2)n1 was tested, and the inhibition was -6.2%. For Brc1cnc(N2CCCC2)nc1N1CCCCC1, the inhibition was 1.2%. Compound Cc1ccccc1OCC(=O)N(Cc1cccc(F)c1)C1CCS(=O)(=O)C1 (centres undefined) has an inhibition of -3.3%. CCN(CC)P(=O)(C(NC(=O)OC)C(F)(F)C(F)(F)C(F)(F)C(F)F)N(CC)CC (centres undefined) gave an inhibition of 1.2%. N#CC(C(N)=O)=C1CCC2(CC1)OCCCCO2 was tested, and the inhibition was -8.3%. Work on CC1=C(C)C(=O)OC(C(C)C2CCC3C4CC=C5CC(OC6OC(COC7OC(CO)C(O)C(O)C7O)C(O)C(O)C6O)CC(O)C5(C)C4CCC23C)C1 (centres undefined) yielded an inhibition of 9.3%. COc1ccc(OC)c(NC(=O)Cn2c(=O)oc3ccccc32)c1 gave an inhibition of -4.3%. c1ccc(CSc2nnc(-c3ccco3)c(-c3ccco3)n2)cc1 was tested, and the inhibition was 49% (active). Work on Cc1ccc2c(c1)NC(=O)[C@@]1(C)[C@@H](c3ccccc3)[C@H]3COc4ccc(Cl)cc4[C@@H]3N1C2=O yielded an inhibition of -2.6%. With COc1cc(/C=N\Nc2nc(-c3cccs3)c(NC(C)=O)s2)ccc1O the inhibition was 41% (active). With CCCCS(=O)c1snnc1C (centres undefined) the inhibition was -4.4%. O=C(CCCN1C(=O)/C(=C\c2ccco2)SC1=S)Nc1cccc2ccccc12 was tested, and the inhibition was 47.9% (active). Clc1ccc(CSc2nnc3c(n2)[nH]c2ccccc23)cc1 showed an inhibition of 12.9%. In the case of COc1ccc(OC)c(-c2csc(NC(=O)C3=NNC(=O)CC3)n2)c1, the inhibition is reported as 11.3%. COc1cccc(N(C(=O)CNC(=O)c2ccco2)C(C(=O)NC2CCCCC2)c2cccnc2)c1 (centres undefined) gave an inhibition of -11.8%. CCCCNc1ccc(C(=O)Nc2cccc(C)n2)cc1[N+](=O)[O-] gave an inhibition of 15.5%. Compound CN1CCCc2cc(C#N)c(=O)[nH]c21 has an inhibition of 5.2%. In the case of Cc1n[nH]c(=O)c2c(NC(=O)CSc3ccccc3F)oc(C)c12, the inhibition is reported as -5.6%. In the case of O=[N+]([O-])c1ccc(N2CCNCC2)cc1NCc1cccnc1, the inhibition is reported as 3%. With CC(/C=C/C1(O)C(C)CC(=O)CC1(C)C)OC1OC(CO)C(O)C(O)C1O (centres undefined) the inhibition was 41.9% (active). Work on Cc1ccc(S(=O)(=O)NCC(=O)NNC(=O)c2ccc(Br)cc2)cc1C yielded an inhibition of 28.4%. C=CCNC(=S)NNC(=O)COc1c(Cl)cc(Cl)cc1Cl was tested, and the inhibition was 2.2%. Compound CCC(=O)Nc1c(S(=O)(=O)c2ccccc2)c2nc3ccccc3nc2n1Cc1ccccc1 has an inhibition of 2.7%. CN(C)N(C)C(=O)C(O)(c1ccccc1)c1ccccc1 was tested, and the inhibition was 2.1%. Compound O=C(Nc1cccc2ccccc12)c1onc2c1CCCC2 has an inhibition of 3%. For C[C@H](NC(=O)[C@@H]1Cc2ccccc2CN1C(=O)OC(C)(C)C)C(=O)NC1CCCC1, the inhibition was -2.7%. CC(=O)N1CC[n+]2c(-c3ccc([N+](=O)[O-])cc3)csc21 showed an inhibition of 7.9%. For S=c1[nH]nc2c3c4c(sc3ncn12)CCCC4, the inhibition was 12.3%. CCCCN(C)CCNC(=O)C1CCCN(S(=O)(=O)c2cccc3nsnc23)C1 (centres undefined) was tested, and the inhibition was 4.9%. CCC(=O)Nc1ccc(-c2ccc(N3CCCCC3)nn2)cc1 gave an inhibition of 6.7%. Compound Cc1cccc(OCC(O)Cn2c(N3CCCCC3)nc3c2c(=O)[nH]c(=O)n3C)c1 (centres undefined) has an inhibition of -1.1%. COc1ccccc1CNC(=O)CSc1nc(=O)n(Cc2ccncc2)c2c1CCC2 was tested, and the inhibition was -1.4%. Compound O=C(c1ccc(Cl)cc1)N1N=C(c2ccccn2)CC1(O)C(F)(F)F (centres undefined) has an inhibition of -4%. For CC[C@]1(O)C[C@@H]2CN(CCc3c([nH]c4ccccc34)[C@@](C(=O)OC)(c3cc4c(cc3OC)N(C)[C@H]3[C@@](O)(C(=O)OC)[C@H](OC(C)=O)[C@]5(CC)C=CCN6CC[C@]43[C@@H]65)C2)C1, the inhibition was -16.7%. In the case of Cc1cc(NC(=O)/C=C/C(=O)N(CC(=O)NC2CCCC2)c2ccc(F)cc2)no1, the inhibition is reported as 5.2%. COc1cc(C2CC(=O)Oc3cc(OC)c(OC)c(OC)c32)cc(OC)c1OC (centres undefined) showed an inhibition of -2.2%. With CCN(c1ccccc1)S(=O)(=O)c1ccc2[nH]c(=O)[nH]c2c1 the inhibition was 52.1% (active). C[C@H]1CN([C@@H](C)CO)C(=O)Cc2cc(NC(=O)Cc3ccccc3)ccc2O[C@H]1CN(C)S(=O)(=O)c1cccs1 gave an inhibition of -5.4%. CN(C)c1ccc(N/C=C/C(=O)C(F)(F)F)cc1 gave an inhibition of 7.4%. Compound CCc1ccc(N(CC)c2ncnc3nc[nH]c23)cc1 has an inhibition of 7.5%. Compound CC(=O)Nc1ccc(S(=O)(=O)Nc2cc(C)cn(Cc3ccc(C)cc3)c2=O)cc1 has an inhibition of 4.9%. OCC[C@H]1C[C@@H](O)[C@H](O)[C@@]2(OCCc3ccccc32)O1 showed an inhibition of 8.9%. Compound CC(=O)Nc1ccc(NS(=O)(=O)c2ccc3c(c2)NC(=O)CC(=O)N3)cc1 has an inhibition of 1.9%. Work on COc1ccc(N2CCN(S(=O)(=O)c3cc4c5c(c3)C(C)C(=O)N5CCC4)CC2)cc1 (centres undefined) yielded an inhibition of -7.1%. Compound CSCCC1NC2(C(=O)Nc3ccc(Cl)cc32)[C@@H]2C(=O)N(C3CCCC3)C(=O)[C@H]12 (some centres undefined) has an inhibition of 3.1%. In the case of CC(=O)Nc1ccc(NC(=O)C(NS(=O)(=O)c2ccc3c(c2)OCCO3)C(C)C)cc1 (centres undefined), the inhibition is reported as 3.4%. O=C(COC(=O)c1cnccn1)Nc1ccc(Cl)cc1C(F)(F)F gave an inhibition of 4.7%. With Cn1cnc([N+](=O)[O-])c1Sc1n[nH]c(N)n1 the inhibition was 7.9%. Work on O=C(COc1cccc2ccccc12)Nc1cc(S(=O)(=O)N2CCOCC2)ccc1N1CCOCC1 yielded an inhibition of 4%. Compound CC1(C)S[C@@H]2[C@H](N=CN3CCCCCC3)C(=O)N2[C@H]1C(=O)O has an inhibition of -8.2%. CC(=O)c1c(C)n([O-])c2ccccc2[n+]1=O gave an inhibition of 0.9%. Compound CCc1nc2nc(C)c(NS(=O)(=O)c3ccc4c(c3)CCCC4)c(=O)n2[nH]1 has an inhibition of 8.4%. O=c1ccc2c(-c3ccccc3S(=O)(=O)O)c3ccc(O)c(O)c3oc-2c1O was tested, and the inhibition was 64.9% (active). For Nc1c(C(=O)c2cccs2)sc2nsc(SCCN3CCCCC3)c12, the inhibition was 16.4%. With COc1ccccc1-n1c(-c2cc(-c3ccco3)[nH]n2)n[nH]c1=S the inhibition was 57.8% (active). With O=C(CCCN1C(=O)/C(=C/c2cccs2)SC1=S)Nc1ccc(O)cc1 the inhibition was 10.9%. Work on CCN(C[C@H]1N[C@@](CC)(C(=O)OC)[C@H]2C(=O)N(C)C(=O)[C@@H]12)C(=O)Nc1ccc(F)cc1 yielded an inhibition of 2.6%. Work on CC(C)Oc1ccc(CCc2nnc(SCC(=O)O)n2-c2ccccc2)cc1 yielded an inhibition of 3.2%. COC(=O)c1ccc(S(=O)(=O)c2ccc(C(=O)OC)s2)s1 was tested, and the inhibition was 7.9%. Compound CNC(=O)NCCN1CCCC1=O has an inhibition of -13.9%. In the case of O=C(Nc1nc(-c2ccco2)c(-c2ccco2)s1)c1ccco1, the inhibition is reported as 64.2% (active). For COc1ccc(OC)c(Nc2nc(-c3ccc(O)c(O)c3)cs2)c1, the inhibition was 68.7% (active). Compound Fc1ccc(Nc2nnns2)cc1 has an inhibition of 7.1%. COc1ccc(N(Cc2ccc(N(C)C)cc2)C(=O)c2ccc(S(C)(=O)=O)cc2)cc1 gave an inhibition of 3.6%. In the case of COc1cccc(C(=O)OCc2cc(=O)oc3c(C)c(C)ccc23)c1OC, the inhibition is reported as 8.2%. CN(C(=O)C1CCN(c2ncnc3c2nc2n3CCCCC2)CC1)C1CCCCC1 was tested, and the inhibition was -5%. For COC(=O)c1cc(NC(=O)c2nn(C)c(=O)c3ccccc23)cc(C(=O)OC)c1, the inhibition was -11.6%. Cc1ccccc1C(OCCN(C)C)C1CCCCC1 (centres undefined) showed an inhibition of -6%. COC(=O)c1ccc(CNC(=O)C2CCC(=O)N(Cc3cccc(F)c3)C2)cc1 (centres undefined) showed an inhibition of 2.3%. With CCNc1c(NS(=O)(=O)c2ccc(C3CCCCC3)cc2)c(=O)oc2ccccc12 the inhibition was 6%. For Fc1ccccc1/C=C1\CCCC2=C1Nc1ncnn1C2c1ccccc1F (centres undefined), the inhibition was 0%. Work on CCN(CC)C(=O)CS(=O)CC(=O)Nc1cc(OCCOC)c(Cl)cc1Cl (centres undefined) yielded an inhibition of -1.1%. Compound O=C(NCc1cc(C(F)(F)F)cc(C(F)(F)F)c1)C1CC(c2cccc(F)c2)=NO1 (centres undefined) has an inhibition of -2.8%. For Cc1cc(-c2ccc(S(=O)(=O)N3CCc4ccccc4C3)s2)on1, the inhibition was 4.5%. Cn1c(SCC(=O)Nc2ccc(N3CCOCC3)cc2)nnc1C(F)(F)F gave an inhibition of -6.7%. Compound CN(CC(=O)NNC(=O)CNC(=O)c1ccccc1Cl)S(=O)(=O)c1ccc(Cl)cc1 has an inhibition of -5.3%. For COc1cc(/C=C/C(=O)O)cc(S(=O)(=O)Nc2ccccc2C(=O)NCCc2ccccc2)c1OC, the inhibition was -5.2%. Work on OCC(O)CN(c1ccccc1)c1ccccc1 (centres undefined) yielded an inhibition of 0.3%.
